Assay results taken from PubChem BioAssay AID1159506 (National Center for Advancing Translational Sciences (NCATS), 2015).
In all, about 59,000 sequences were measured (the read-out: median about -0.00055, lowest 2% from about -2 on). The entries come from a sample that favours the lowest values as a whole.

Experiment: Identification of proteins required for the processing of the EWS-FLI1 nascent transcript;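 also: robust z of luciferase light less the median z of siRNAs with the same seed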
Conditions: TC32 Ewing sarcoma NR0B1-luc vs CMV-luc (EWS-FLI1 target promoter against control promoter), 48 h; screened at 20 nM (by protocol)
How it was run: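 Parallel TC32-NR0B1-luc and TC32-CMV-luc reverse transfections with 20 nM siRNA in RPMI-1640/10% FBS, luciferase measured 48 h later. Seed-adjusted z-scores from normalized, z-score-MAD transformed data; AllStars negative and siGL4 controls on each plate.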

Sequence	seed-corrected z-score
UACCCGGAAAAGUAAAUCC against ROBO2	0.288
UUUAGUAACAGCCCAGUUC against CCDC36	-0.277
UUACGUUCUUGAAAGGCGG against IARS	1.47
UCGUUGUAUAAUUUUGCCC against WDR17	-1.13
UGUGGAUUUUGGAUGCAGC against XKR5	-0.21
AACAUAGCUAAAGUUGUUG against SLC16A5	-3.24
UAGCCUAUCAAUGAAACCU against ZNF222	0.694
UUAUGUACCUUGUUACAUU against CD72	-0.111
AUCAUUAUCCUUCUCAUCC against IRF6	-0.561
UUCUUUAUUGAGUGCAUGG against KLK6	-1.38
UCUUUGACAAGGACCCUUC against G2E3	1.23
AAGGUUGCUCGUUCUAUGG against CASP5	-2.33
UUCUUGGUGUUGUAGAAGG against AGPAT2	0.219
UAAAGGUUGAGAAACUUGA against PRPF38A	-2.42
UCGGUAUUCAAACCCUUCG against HIRA	0.423
UAAGUGGAAAUCCUCGGGC against WBP2NL	1.46
UCGGUAAUCCGGGUGAAGC against FGF14-AS2	-0.163
UACACUCUAAGAGCUCUUC against BCAT1	1.4
UGAUGUACAGCUGAGGACC against ELMO2	-2.32

Sequence	seed-corrected z-score
UUCACUGUCAGUCCGAUGG against COPZ1	-3.71
UUUCAUGCACCAACGGAUC against ABHD2	-2.24
AUAUGUUCAAGGUGAUUCG against OR6K2	-0.456
UCUAAUUCUGCGGCUUUUC against SCAMP1	-0.0112
UCUUUAAGAAUUGCACAUC against NAAA	-0.571
UUAGUAGUGACAUUUCGGG against MRE11A	-0.0144
UACGCUUUCUCUACAGUAC against ZNF606	0.237
UGAGGAGCGACAAUCUUCC against TFAP2C	-0.276
UGAGUUCCGACACUCCAUC against EIF4EBP1	0.187
UAGUUGUCACCAUCCGUGC against DSE	-2.48
UGACCGAUGACAGGUAUCU against MRGPRX3	-0.02
UCACGAACAUGUUGCAAGG against KRIT1	-0.0242
CAGAUUCUGACGCUUUGUG against LIMD1-AS1	-1.25
ACAGUAUCCUCAGAUGUCC against SHROOM2	0.0618
ACUGCUUUCCUUAAAAUCC against CCDC40	-3.74
UCUAAUUCCAGGUAAAUUU against GOLT1B	0.519
UUUAGAACUGGUUAUUUUC against DEFB116	0.117
UAGGCUUAGAGGUCCCAGC against LACRT	2.39
